# Active and inactive are the calls of the source. The calls were made as follows, unless noted: active = hit-call score of the fitted dose curve at least 0.9, where 1 is the maximum; inactive = score below 0.9.
# Key:
# [1] = CCTE_Deisenroth_H295R-HTRF_384WELL_ESTRADIOL: CCTE's H295R-HTRF Assay Evaluation of Estradiol Concentration, Deisenroth Lab (AID 2284361); conditions: actives raise or lower the signal
# Summary of the method: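 Estradiol secreted into medium by H295R adrenocortical cells, quantified by HTRF after 48 h dosing over a nine-point 0.001 - 100 uM final range; gain or loss versus DMSO. Parallel ATP-luminescence viability readout; n=5 experiments.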
# [2] = CCTE_Deisenroth_H295R-HTRF_384WELL_TESTOSTERONE: CCTE's H295R-HTRF Assay Evaluation of Testosterone Concentration, Deisenroth Lab (AID 2284373); conditions: actives raise or lower the signal
# Summary of the method: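 Testosterone secreted into medium was quantified by direct HTRF immunoassay after a 48 h treatment of H295R adrenocortical cells (nine concentrations, 0.001–100 uM final). Gain or loss fitted relative to DMSO; CellTiter-Glo viability read on same plates.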
# [3] = CCTE_Deisenroth_H295R-HTRF_384WELL_CTOX: Cytotoxicity Assessment in CCTE's H295R-HTRF Assay, Deisenroth Lab (AID 2284380; active = hit-call score of the fitted dose curve at least 0.9, where 1 is the maximum)
# Protocol: CCTE_Deisenroth_H295R-HTRF_384WELL assay is a cell-based, multiplex-readout assay that uses H295R, a human adrenocortical carcinoma cell line, with measurements taken at 48 hours after chemical dosing in a 384-well microplateCCTE_Deisenroth_H295R-HTRF_384WELL_CTOX is one of 3 assay components measured in the CCTE_Deisenroth_H295R-HTRF_384WELL assay (2 hormones and 1 viability components). It is designed to make measurements of adenosine triphosphate (ATP), a form of viability reporter, as detected with luminescence intensity signals by CellTiter-Glo 2.0 cytotoxicity assay technology.This assay endpoint, CCTE_Deisenroth_H295R-HTRF_384WELL_CTOX, was analyzed in the positive fitting direction relative to DMSO as the negative control and baseline of activity. […]
# Standard operating procedures for the cell culture medium, maintenance, expansion, and cryopreservation of the NCI-H295R adrenocortical carcinoma adherent cell line were adopted directly from guideline specifications (EPA 2011, OECD 2011). […] Fluorescent endpoint measurements are conducted with a microplate reader equipped with an HTRF-compatible filter set (ex: 320 (10) […]; em: 620 (10) and 665 (10) nM). […] After collecting conditioned medium samples on Day 3, the viability assay is immediately performed and luminescence readings measured on a microplate reader. […]
smiles,measurement,setting,value
C#C[C@]1(O)CC[C@H]2[C@@H]3CCC4=Cc5oncc5C[C@]4(C)[C@H]3CC[C@@]21C,AC50,[1],38.2 µM (active)
same,AC50,[2],0.362 µM (active)
same,outcome,[3],inactive
